From PubChem BioAssay (NCI)
About 83,000 compounds went through this panel and 20% of them were active in at least one assay; those are over-represented in the sample as a whole.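 Step 1: grow cells in 96-well plates. Step 2: add test compound at a single concentration. Step 3: incubate 48 h. Step 4: record percent growth.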 Active and inactive are the calls of the source. Rule for the calls: active = growth percent below 10; inactive = the rest.

Columns and labels:
Assay in all cases: NCI-60 one-dose screen, 48 h (100 = growth as untreated, 0 = no growth, -100 = all killed)
Settings in all cases: 10 µM unless noted
[1] = test system: NCI-H23 lung
[2] = test system: NCI-H226 lung
[3] = test system: NCI-H322M lung
[4] = test system: HOP-62 NSCLC
[5] = test system: NCI-H460 lung
[6] = test system: HOP-92 NSCLC
[7] = test system: NCI-H522 lung
[8] = test system: A549/ATCC NSCLC
[9] = test system: 786-0 renal
[10] = test system: COLO 205 colon
[11] = test system: DU-145 prostate
[12] = test system: K-562 leukemia
[13] = test system: MALME-3M melanoma
[14] = test system: MDA-MB-231 breast
[15] = test system: SF-268 CNS
[16] = test system: SF-295 CNS
[17] = test system: SF-539 CNS
[18] = test system: UACC-257 melanoma
[19] = test system: M14 melanoma

Measured: growth

COc1ccc(NS(=O)(=O)c2ccc(C)cc2)c([N+](=O)[O-])c1
inactive: [1] 96.6% | [2] 90.8% | [3] 94% | [4] 97.3% | [5] 106% | [6] 83.5% | [7] 87.9% | [8] 99.7% | [9] 107% | [10] 112% | [11] 111% | [12] 93.2% | [13] 96.2% | [14] 96% | [15] 101% | [16] 110% | [17] 110% | [18] 98.7% | [19] 109%

O=C1NC(=S)NC(=O)C1=Cc1cccc(C=C2C(=O)NC(=S)NC2=O)c1
inactive: [1] 102% | [2] 98.8% | [3] 110% | [4] 104% | [5] 104% | [6] 116% | [7] 93.1% | [8] 108% | [9] 12.2% | [10] 113% | [11] 110% | [12] 102% | [13] 109% | [14] 108% | [15] 103% | [16] 108% | [17] 99.9% | [18] 102%
active: [19] -58.6%

COc1ccc(-c2nc(N=Nc3c(O)[nH]c4ccccc34)nc(N3CCOCC3)c2C#N)cc1
active: [17] -47.2%
inactive: [1] 81.9% | [2] 38.4% | [3] 77.1% | [4] 68% | [5] 46.5% | [6] 19.6% | [7] 72.1% | [8] 51.7% | [9] 79.7% | [10] 67.8% | [11] 63.7% | [12] 75% | [13] 51% | [14] 42.6% | [15] 62.4% | [16] 86.4% | [18] 73.6% | [19] 60.9%

O=C(NCCN1CCOCC1)OCc1nc2nc(Cl)nc(N3CCOCC3)c2[nH]1
active: [5] 9.27% | [7] -29.8% | [11] 8.23% | [12] 6.62% | [17] -15.8% | [19] 9.49%
inactive: [1] 26.3% | [2] 62.6% | [3] 42.4% | [4] 32.5% | [6] 54.3% | [8] 68.2% | [9] 58.1% | [10] 110% | [13] 50% | [14] 22.9% | [15] 27% | [16] 94.6% | [18] 69.2%

CCCCc1ccc(Nc2nnc(SCC(=O)NC(=O)NCC)s2)cc1
inactive: [1] 97.3% | [2] 95.7% | [3] 81.5% | [4] 96% | [5] 102% | [6] 61.4% | [7] 87.7% | [8] 109% | [9] 95.9% | [10] 202% | [11] 104% | [12] 91.6% | [13] 97.2% | [14] 88.1% | [15] 92.4% | [16] 110% | [17] 96.4% | [18] 113% | [19] 107%

CSc1nnc2c(=O)n(C)c(=O)n(C)c2n1
inactive: [1] 108% | [2] 93.2% | [3] 88.9% | [4] 116% | [5] 114% | [6] 68.1% | [7] 103% | [8] 104% | [9] 116% | [10] 97.8% | [11] 100% | [12] 86.1% | [13] 114% | [14] 105% | [15] 108% | [16] 130% | [17] 109% | [18] 123% | [19] 102%

CCCCCCCCCCCCC1CCC/C=C\CCC(=O)O1 (stereo not given)
inactive: [1] 88.6% | [2] 100% | [3] 117% | [4] 111% | [5] 104% | [6] 111% | [7] 91.8% | [8] 55% | [9] 95.4% | [10] 101% | [11] 115% | [12] 101% | [13] 108% | [14] 99.3% | [15] 101% | [16] 103% | [17] 104% | [18] 119% | [19] 95.2%

c1cnc2nc3c(cc2c1)oc1ccccc13
inactive: [1] 95.9% | [2] 93.2% | [3] 99.9% | [4] 108% | [5] 95.2% | [6] 90.3% | [7] 89.1% | [8] 87.3% | [9] 89.4% | [10] 109% | [11] 103% | [12] 92.4% | [13] 109% | [14] 86.3% | [15] 97.1% | [16] 96.7% | [17] 93.2% | [18] 116% | [19] 105%

CC(=O)O[C@H]1CC[C@@]2(C)[C@@H](CC[C@@H]3[C@@H]2CC[C@@]2(C)[C@H]3CC[C@]2(O)C(C)=O)C1
inactive: [1] 101% | [2] 89.8% | [3] 91.9% | [4] 95.3% | [5] 105% | [6] 101% | [7] 96.8% | [8] 92.1% | [9] 98.1% | [10] 107% | [11] 115% | [12] 100% | [13] 99.5% | [14] 100% | [15] 106% | [16] 94.4% | [17] 100% | [18] 109% | [19] 99.3%

COc1ccc(Cn2nc3c(c2-c2cc(OC)c(OC)c(OC)c2)-c2oncc2CC3)cc1
inactive: [1] 79.8% | [2] 106% | [3] 99% | [4] 96.7% | [5] 107% | [6] 78.2% | [7] 12.7% | [8] 95.2% | [9] 85.1% | [10] 99.1% | [11] 105% | [12] 39.9% | [13] 93.7% | [14] 65.8% | [15] 96.7% | [16] 77.2% | [17] 89.1% | [18] 104% | [19] 84.6%

COc1ccc(-c2ncc(-c3ccccc3)[nH]2)cc1OC
active: [9] -10.5%
inactive: [1] 101% | [2] 100% | [3] 218% | [4] 112% | [5] 112% | [6] 93% | [7] 108% | [8] 110% | [10] 145% | [11] 131% | [12] 93.9% | [13] 260% | [14] 107% | [15] 103% | [16] 88.6% | [17] 100% | [18] 10.5% | [19] 119%

COc1ccc(/C=C(/c2ccccc2)[N+](=O)[O-])cc1
active: [1] -47.9% | [2] -6.73% | [3] 4.07% | [4] -36.2% | [5] -23.3% | [6] -55.6% | [7] -83.6% | [8] 5.17% | [9] -93.4% | [10] -71.9% | [11] -85.5% | [12] -7.82% | [13] -44.2% | [14] -49.3% | [17] -89.2% | [18] -0.12%
inactive: [15] 47.6% | [16] 33.2% | [19] 42.8%

COc1ccc(C(=O)c2cc3c(N)c(C(=O)Nc4cccc(Br)c4C)sc3nc2C)cc1
inactive: [1] 27.4% | [2] 45.6% | [3] 52.6% | [4] 28.8% | [6] 13.6% | [8] 17.4% | [9] 26.2% | [13] 51.8% | [14] 13% | [15] 22.9% | [16] 22.2% | [18] 59%
active: [5] 5.88% | [7] -27.4% | [10] -40% | [11] 8.9% | [12] 5.28% | [17] -15.3% | [19] 7.09%

COc1cc(NCCCN(CC(C)C)CC(C)C)c2ncccc2c1
inactive: [1] 72.9% | [2] 97.8% | [3] 108% | [4] 87.6% | [5] 95.2% | [6] 84.2% | [7] 73.2% | [8] 80.7% | [9] 90.7% | [10] 90.2% | [11] 106% | [12] 110% | [13] 102% | [14] 88.7% | [15] 89.5% | [16] 89.4% | [17] 102% | [18] 90.9% | [19] 91.4%

O=C(OCc1nc2nc(Cl)nc(N3CCOCC3)c2[nH]1)n1ccnc1
inactive: [1] 40.7% | [3] 65.4% | [4] 30.4% | [8] 48.4% | [13] 11% | [16] 95.2%
active: [2] -67.6% | [5] 3.6% | [6] -66.7% | [7] -66% | [9] -81.4% | [10] -65.3% | [11] 9.47% | [12] -7.19% | [14] -6.91% | [15] 5.74% | [17] -19.7% | [18] -71% | [19] -37.6%
